Source: PubChem
HT1080-NT tox – kills 2HG-producing HT-1080-NT fibrosarcoma cells; HT-1080-NT fibrosarcoma viability, CellTiter-Glo ATP luminescence, 48 h; Potency, µM (top dose mostly 46.1 µM), hits mostly cytotoxic; hit rate 1.6% among 360,000;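 also: NT is the 2HG producing partner of a matched IDH1 knockdown line; nearly all actives have a fitted effect of over 55% in size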
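Toxicity toward the 2HG-producing NT line was scored as %Activity, normalised to DMSO and no-cell wells, from CellTiter-Glo luminescence after 48 hours' treatment.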
DT40 TDP1 no CPT – qHTS for Inhibitors of human tyrosyl-DNA phosphodiesterase 1 (TDP1): qHTS in cells in absence of CPT. DT40 Tdp1-/- hTDP1 cells, no CPT, ATP luminescence, 48 h. Potency, µM (series often up to 46.2 µM), usual class: inhibitors. hit rate 15% among 420,000. AID 686978, 2013; also: nearly all actives have a fitted effect of over 55% in size
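Readout: luminescence from CellTiter-Glo after 30 min in the dark at RT. Cells: DT40 Tdp1-/- with stable hTDP1, 400/well. Exposure: compounds alone, ≥48 hr, 37 °C.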
HT1080 IDH1KD tx – HT-1080 IDH1 knockdown cell toxicity (counter line) | HT-1080 IDH1 knockdown viability, ATP luminescence, 48 h | Potency, µM (top dose mostly 46.1 µM), actives largely listed as cytotoxic | hit rate 2% among 360,000 | AID 686971
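CellTiter-Glo luminescence after 48 h compound exposure at 37 degrees C of IDH1-knockdown HT-1080 cells in 5% FBS RPMI. %Activity scaled between DMSO wells and cell-free media wells, with curves fitted and assigned curve classes.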
IL-1B inflam inh – inhibitors of inflammasome signaling (IL-1 beta secretion); THP-1 LPS/ATP IL-1B secretion, AlphaLISA, 16 h; hits give low values; hit rate 4.7% among 360,000; AID 743279; activity change, % at 57.5 µM; in the data active = activity change below about -50%; inconclusive = mostly about -30% to -49%
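Secreted IL-1B measured by AlphaLISA bead assay after 16 h compound exposure of THP-1 cells; compounds (final up to 57.5 uM) added 1 h before LPS (250 ng/mL) and ATP (1.25 mM) stimulation; lower signal means less secretion.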
TDP1 cell CPT – DT40-hTDP1 cell growth loss with CPT; chicken DT40 Tdp1-/-;hTDP1 cells + 20 nM CPT, ATP luminescence, 48 h; Potency, µM (top dose mostly 46.2 µM), most hits filed as inhibitors; hit rate 12% among 420,000; also: nearly all actives have a fitted effect of over 55% in size
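Chicken DT40 Tdp1-/- cells complemented with human TDP1, 400 cells/well, exposed to compounds plus 20 nM camptothecin for at least 48 h at 37 C; viability read as ATP content by CellTiter-Glo luminescence.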
Each line names hits and unclear results; the compound was inactive in the other large screens. The list is not random: actives were taken first. Their share in the collection is about 19%. Unless noted, calls follow the shape of the dose curve; as a rule, active = well fitted curve in the direction sought with a large enough effect; inconclusive = small, poorly fitted or top-dose-only effect, or another doubt; inactive = no such curve, though single readings can be large; an effect the other way counts as inactive or inconclusive.

CCC(C)(C)NC(=O)C(c1ccc(F)cc1)N(CCOC)C(=O)CCC(=O)Nc1nccs1 (configuration not stated)	none
CCOc1ccccc1NC(=O)C1CCCN(S(=O)(=O)c2ccc3c(c2)CCCN3C(C)=O)C1 (configuration not stated)	DT40 TDP1 no CPT 15µM, TDP1 cell CPT 26µM
COCCNC(=O)c1ccc(NC(=O)C2(c3ccccc3)CCCC2)cc1	none
CCN1CCc2c(OCc3ccccc3)cccc2C1=O	DT40 TDP1 no CPT inconclusive, IL-1B inflam inh inconclusive
CC(=O)Oc1ccc(C(=O)Nc2cccc(C(=O)NC(C)(C)C)c2)cc1	HT1080-NT tox inconclusive
COc1ccc(OC)c(CNS(=O)(=O)c2ccc(-c3coc(C)n3)cc2)c1	DT40 TDP1 no CPT 21µM, TDP1 cell CPT inconclusive (no result: HT1080-NT tox, HT1080 IDH1KD tx, IL-1B inflam inh)
O=[N+]([O-])c1c(C(Cl)Cl)nn(-c2ccccc2)c1N1CCCC1	DT40 TDP1 no CPT inconclusive, HT1080 IDH1KD tx inconclusive, TDP1 cell CPT 21µM
CC1(C)CC2CC(C)(CN2Cc2cccc([N+](=O)[O-])c2)C1 (configuration not stated)	none
COCCNC(=O)c1cn(C(C)c2ccccc2F)nn1 (configuration not stated)	none
Cc1ccc(S(=O)(=O)N2CC=C(c3c(C)n(C)c4ccccc34)CC2)cc1	DT40 TDP1 no CPT 16.4µM, TDP1 cell CPT inconclusive
O=C(C1=C(O)C(=O)N(CC2CCCO2)C1c1ccccc1F)c1ccco1 (configuration not stated)	IL-1B inflam inh -94
COc1cc2c(cc1OC)C(C)N(C(=O)C1COc3ccccc3O1)CC2 (configuration not stated)	DT40 TDP1 no CPT 26µM, IL-1B inflam inh -51, TDP1 cell CPT 16µM
CCOC(=O)c1cnc2c(-c3ccc(Cl)cc3)c(C)nn2c1N	none
O=C(COc1ccc(C(=O)O)cc1)Nc1cccc(C(F)(F)F)c1	none
CC(C)(C)c1ccc(C(=O)Nc2ccc(N3CCOCC3)cc2)cc1	HT1080-NT tox inconclusive, DT40 TDP1 no CPT 18µM, HT1080 IDH1KD tx inconclusive, IL-1B inflam inh inconclusive, TDP1 cell CPT 18µM
O=C1C2C(C(=O)N1/N=C/c1cc([N+](=O)[O-])c(O)cc1O)C1C=CC2C12CC2 (configuration not stated)	none
CC(C)COP(=O)(OCC(C)C)C(Nc1ccccc1)c1ccc(F)cc1 (configuration not stated)	HT1080-NT tox inconclusive, DT40 TDP1 no CPT inconclusive, IL-1B inflam inh inconclusive, TDP1 cell CPT inconclusive
CCN1C(=O)c2ccccc2S(=O)c2ccc(C(=O)N3CCN(c4cccc(C)c4)C(C)C3)cc21 (configuration not stated)	DT40 TDP1 no CPT 16µM, TDP1 cell CPT inconclusive (no result: HT1080-NT tox, HT1080 IDH1KD tx, IL-1B inflam inh)
CC1(C(=O)NCc2ccccc2Br)CCN1Cc1ccccc1OC(F)F (configuration not stated)	HT1080-NT tox inconclusive, DT40 TDP1 no CPT 23µM, HT1080 IDH1KD tx inconclusive, IL-1B inflam inh -54, TDP1 cell CPT inconclusive
COc1cccc(Cn2c(=O)cnc3cnc(N(C)C)nc32)c1	TDP1 cell CPT inconclusive (no result: HT1080-NT tox, HT1080 IDH1KD tx, IL-1B inflam inh)
COC(=O)C1(Cc2cc(-c3cccc(Br)c3)no2)CCN(C(=O)OC(C)(C)C)CC1	DT40 TDP1 no CPT inconclusive, TDP1 cell CPT inconclusive
CCc1ccc2oc(C(=O)N3CCN(C)CC3)cc(=O)c2c1	none
Cc1cccc(N(C)S(=O)(=O)c2c(C(=O)N3CCCCCC3)c(C)n(C)c2C)c1	DT40 TDP1 no CPT 20.6µM, TDP1 cell CPT 16.4µM (no result: HT1080-NT tox, HT1080 IDH1KD tx, IL-1B inflam inh)
COc1ccc(C(C(=O)NC(C)(C)C)n2c(COc3ccc(C)cc3)nc3ccccc32)cc1 (configuration not stated)	HT1080-NT tox inconclusive, DT40 TDP1 no CPT inconclusive, HT1080 IDH1KD tx inconclusive, TDP1 cell CPT 18µM
COc1cccc(NC(=O)c2cn(C)c(=O)c3cc(OC)c(OC)cc23)c1	DT40 TDP1 no CPT 15µM, TDP1 cell CPT 8.2µM
CCOc1cc(C(=S)N2CCOCC2)ccc1OS(=O)(=O)c1ccccc1[N+](=O)[O-]	DT40 TDP1 no CPT inconclusive, TDP1 cell CPT inconclusive
COc1ccc(S(=O)(=O)N(C)C)cc1NC(=O)c1ccc2c(c1)NC(=O)C(C)S2 (configuration not stated)	DT40 TDP1 no CPT inconclusive
COCCSc1nnc(NC(=O)C2CC(=O)N(CCc3ccc(F)cc3)C2)s1 (configuration not stated)	DT40 TDP1 no CPT inconclusive
Cc1ccc(-n2ncc3c(N4CCCC(C)C4)ncnc32)c(C)c1 (configuration not stated)	DT40 TDP1 no CPT 7.3µM, TDP1 cell CPT 8.2µM
CC(C)CCNC(=O)C1CCC(CNc2c(N3CCCC3)c(=O)c2=O)CC1 (configuration not stated)	HT1080-NT tox inconclusive
O=C(NNC(=O)c1cccnc1SCc1cccc([N+](=O)[O-])c1)c1ccccn1	HT1080-NT tox inconclusive, DT40 TDP1 no CPT 2.6µM, HT1080 IDH1KD tx inconclusive, TDP1 cell CPT 4.6µM
CCOc1ccc(Nc2nc3cc(S(=O)(=O)N(CC)CC)ccc3o2)cc1	HT1080-NT tox inconclusive, DT40 TDP1 no CPT 7.3µM, HT1080 IDH1KD tx inconclusive, TDP1 cell CPT 5.8µM
CC(=O)c1cccc(NS(=O)(=O)c2ccc(N/C=C\C(=O)c3ccc(F)cc3)cc2)c1	DT40 TDP1 no CPT 10µM, IL-1B inflam inh inconclusive, TDP1 cell CPT 13µM
CC(C)CN1C(=O)CSCC1(C)C(=O)NCc1ccccc1 (configuration not stated)	none
CO/N=C(\C(=O)N[C@@H]1C(=O)N2C(C(=O)OCOC(=O)C(C)(C)C)=C(/C=C\c3scnc3C)CS[C@H]12)c1csc(N)n1	none (no result: HT1080-NT tox, HT1080 IDH1KD tx, IL-1B inflam inh)
O=C(Cc1cc(=O)[nH][nH]1)N/N=C/C=C/c1ccccc1	DT40 TDP1 no CPT 29µM, IL-1B inflam inh inconclusive, TDP1 cell CPT inconclusive
C[C@@]12C(=O)NCC(=O)N1[C@@H]1c3cc(Br)ccc3OC[C@@H]1[C@@H]2c1ccccc1	none
CCOc1ccc(NC(=O)CSc2nnnn2C2CC2)cc1S(=O)(=O)N1CCCC1	none
CN1CCN(c2ccc(Cl)cc2NC(=O)/C=C/c2ccc(F)cc2)CC1	HT1080-NT tox 23.1µM, DT40 TDP1 no CPT 16.4µM, HT1080 IDH1KD tx 16.4µM, IL-1B inflam inh -73.4, TDP1 cell CPT inconclusive
COc1ccc(C(=O)NCCc2ccc(F)cc2)cc1OC	none
Cc1cccc(CN2CCC(n3nccc3NC(=O)CCCc3ccccc3)CC2)n1	DT40 TDP1 no CPT inconclusive, TDP1 cell CPT inconclusive
COc1ccc(N2C(=O)CSC23C(=O)N(CC(=O)NCCc2ccccc2)c2ccccc23)cc1 (configuration not stated)	DT40 TDP1 no CPT inconclusive, TDP1 cell CPT 16µM (no result: HT1080-NT tox, HT1080 IDH1KD tx, IL-1B inflam inh)
OCCN1CCN(Cc2ccc3c(c2)CN(Cc2cc4ccccc4o2)CCO3)CC1	none (no result: HT1080-NT tox, HT1080 IDH1KD tx, IL-1B inflam inh)
Cc1ccc(C(=O)Nc2ccc(Nc3ccccc3)cc2)cc1C	DT40 TDP1 no CPT 21µM, HT1080 IDH1KD tx inconclusive, IL-1B inflam inh -69, TDP1 cell CPT 21µM
Cc1ccc(-c2cc(NC(=O)c3ccccc3[N+](=O)[O-])n[nH]2)cc1	DT40 TDP1 no CPT 21µM, TDP1 cell CPT inconclusive
